# Screens (PubChem BioAssay)
# This is a sample that favours compounds with a hit; in the whole collection about 1.1% have one here.
# F-actin modifier – cytoskeleton assembly modification; HUVEC TNFa F-actin phalloidin imaging, high content; inhibition, % at 2 µM; 91,000 compounds, 0.18% hits; AID 836;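 active means inhibition above the batch mean plus 3 SD and confirmed as a hit by visual image inspection, cut at about 30% in these data, passing the limit was not always enough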
# VCAM1 TNFa inh – reduces TNF alpha induced VCAM1 expression in HUVEC | HUVEC TNFa-induced VCAM-1 immunofluorescence, high-content imaging | inhibition, % at 2 µM | 95,000 compounds, 0.48% hits | AID 802;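 active means inhibition above the batch mean plus 3 SD, with images confirmed as a hit by eye, cut at about 37% in these data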;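 further: 0% = TNF-stimulated DMSO wells and 100% = unstimulated control wells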
# TNFa cytotox – toxic to HUVEC cells under TNF alpha stimulation | HUVEC TNFalpha-stimulated, Hoechst cell count, imaging | cell count reduction, % at 2 µM | 93,000 compounds, 0.17% hits | AID 848;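 active means cell count reduction exceeding the screen mean by over 5 SD, scaled to untreated wells per plate, cut at about 78% in these data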;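 further: cells counted after 24 h of TNF alpha exposure following the 1 h pretreatment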
# E-sel TNF inh – blocks E-selectin expression induced by TNF alpha. AID 1246. 120,000 compounds, 0.71% hits. HUVEC TNFa-induced E-selectin immunofluorescence, high content. inhibition, % at 2 µM;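 active means inhibition above the batch mean plus 3 SD, and confirmed as a hit on visual image review, cut at about 43% in these data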;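 further: 0% = TNF-stimulated DMSO wells and 100% = unstimulated control wells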
# Active calls of the source: *; . = not tested or not shown.
SMILES,F-actin modifier,VCAM1 TNFa inh,TNFa cytotox,E-sel TNF inh
O=C(NCCN=C1NS(=O)(=O)c2ccccc21)c1ccncc1,-25.8,16.1,-3.3,.
COc1ccccc1NC(=O)CSc1nnc(-c2ccc(NC(C)=O)cc2)n1C,-0.1,-7.7,-11.2,67.3*
CCCCC(=O)NC(=S)Nc1ccccc1C(=O)Nc1ccccc1,-88.0,93.4*,89.9*,.
CCN1C(=O)C(CC(=O)Nc2ccc(Br)cc2)N(CCCc2ccccc2)C1=S (centres undefined),-3.1,9.8,-7.2,-25.0
O=S(=O)(NCC(c1ccco1)N1CCN(c2ccccc2)CC1)c1ccc(F)cc1 (centres undefined),.,.,.,68.7*
Nc1ccc2c3c(cccc13)CC2,50.8*,20.2,-3.1,.
Cc1ccnc(NC(=O)Nc2ccc3c(c2)N(C)C(=O)CS3)c1,.,.,.,-3.1
CCc1nc2ccccc2n1Cc1ccc(OC)c(OC)c1,28.8,13.9,11.9,6.9
CC(NCc1ccc2c(c1)OCO2)C(=O)NC1CCCc2ccccc21 (centres undefined),6.9,.,94.8*,1.0
Cc1ccc(NC(=O)Nc2ccc3c(c2)N(C)C(=O)CS3)nc1,-11.3,21.9,25.1,94.1*
CC(C)(C)C(=O)/C(=C/c1ccncc1)n1cncn1,.,.,.,10.3
COc1ccc(CS(=O)(=O)/C(Cl)=C(/Cl)C(=O)Nc2ccc(OC)nc2)cc1,5.3,41.8*,13.7,94.9*
CC[C@H](C)[C@@H]1NC(=O)c2cc([N+](=O)[O-])cc(I)c2NCC[C@@H](C(N)=O)NC(=O)[C@H](CCCN=C(N)N)NC1=O,.,.,.,83.5*
CCOC(=O)c1c(C)noc1CP(=O)(c1ccccc1)c1ccccc1,8.3,4.1,-20.2,24.4
O=C(NCCO)C(c1ccccc1)c1ccccc1,-26.2,91.2*,89.9*,.
CC(C)(C)c1nn2cnnc2n(/N=C/c2cccc3ccccc23)c1=O,.,.,.,-42.5
COc1ccc(Br)cc1CN(C)CC(=O)Nc1c(Cl)cccc1Cl,.,.,.,67.8*
COc1ccc(Cn2c(CCCO)nc3ccccc32)cc1OC,-11.6,-0.1,80.6*,2.7
CC(C)N1CC(O)=C(c2nc3ccccc3[nH]2)C1=N,.,.,100.0*,.
O=C(OCC(=O)N1c2ccccc2Sc2ccccc21)c1ccc[n+]([O-])c1,.,.,.,-31.7
CC1CC1c1ccc(/C=C(\C#N)C(=O)Nc2ccc(Cl)cc2)o1 (centres undefined),.,.,.,63.6*
COc1ccc(C(=O)NCc2ccc3c(c2)OCO3)cc1S(=O)(=O)NCc1ccc(Cl)cc1,.,.,.,-9.9
Cn1nc(-c2ccccc2)c(CO)c1Oc1ccc(F)cc1,.,.,.,-0.2
CCn1c(SCC(=O)N2CCOCC2)nc2c(c1=O)SC(C)C2 (centres undefined),-22.6,-13.5,27.7,6.0
CCOc1ccc(-c2nnn(CC(=O)N3CCCC3)n2)cc1OCC,1.9,-14.2,-0.4,35.4
SMILES,F-actin modifier,VCAM1 TNFa inh,TNFa cytotox,E-sel TNF inh
CC(C)C(NC(=O)c1ccc(F)cc1)C(=O)OCC(=O)N1CC(=O)Nc2ccccc21 (centres undefined),.,.,.,-8.0
O=S1(=O)CCN(C(CO)c2ccccc2)CC1 (centres undefined),.,.,.,-11.4
CSc1nc2nccc(-c3ccc(-c4ccccc4)cc3)n2n1,-1.4,1.8,-9.3,9.6
N/C(Cc1cccc2ccccc12)=N\OC(=O)c1ccc2c(c1)OCO2,.,.,.,83.5*
CNS(=O)(=O)c1ccc2nc(NC(=O)/C=C/c3ccco3)sc2c1,.,.,.,-30.3
CCN(c1ccccc1)S(=O)(=O)c1ccc(C(=O)NCC(c2cccs2)N(C)C)cc1 (centres undefined),.,.,.,0.8
Clc1cccc(CSc2nnc(-c3sccc3-n3cccc3)o2)c1,.,-3.4,-7.3,81.5*
COc1ccc(C(=O)NCCNC(C)=O)cc1S(=O)(=O)NCc1ccc(Cl)cc1,-0.2,15.6,-7.3,57.1*
COc1ccccc1NC(=O)CC(=O)CSc1nnc(-c2ccc(C)cc2)n1C,18.8,11.8,-17.2,32.1
O=C(NC(=S)N(Cc1ccccc1)c1ccccn1)C1CCCCC1,.,.,.,-11.3
O=C(N=C1SCC(=O)N1c1ccccc1Cl)c1ccccc1,.,.,.,1.3
Cc1nnc(SCC(=O)c2ccccc2)n1Cc1ccccc1,.,.,.,16.6
CN(Cc1ccccc1)C(=S)NC(=O)C1CCCCC1,.,.,.,93.1*
COc1ccc(-c2cnnn2-c2ccc(N)cc2)cc1OC,4.6,17.2,-16.7,13.2
C/C(=N\Nc1cccc2cccnc12)c1ccccc1O,.,.,.,72.2*
CC1(C)Cc2c(sc(NC(=O)C3CC(Cl)=CCC3C(=O)O)c2C#N)CO1 (centres undefined),.,.,.,12.8
COCCCNC(=O)CN(Cc1ccc(Cl)cc1)S(C)(=O)=O,-30.9,.,97.4*,6.1
Cc1cc(C(=O)N2CCc3ccccc32)c2ccccc2n1,3.2,3.3,-13.7,64.0*
CCCn1c(CN2CCN(c3cccc(Cl)c3)CC2)nc2c1c(=O)n(C)c(=O)n2C,-9.8,5.0,-20.2,61.9*
CCCn1nc(C(=O)OCC(=O)Nc2ncc(Cl)c(C)c2Cl)c2ccccc2c1=O,.,.,.,8.2
COc1cc2c(O)c3c(c(-c4ccc5c(c4)OCO5)c2cc1OC)C(=O)OC3,-56.1,91.0*,63.9,.
O=C(NCN1C(=O)C2C3C=CC(C3)C2C1=O)Nc1nncs1 (centres undefined),0.3,11.0,57.8,99.9*
CCOC(=O)C1=C(O)C(=O)N(CCCn2ccnc2)C1c1ccc(OC)cc1 (centres undefined),.,.,.,-18.6
O=C1CCCCCCC1Sc1ccccc1[N+](=O)[O-] (centres undefined),-18.7,12.8,-5.0,-10.1
C=CCN(CC=C)C(=O)Nc1cc(Cl)ccc1OC,-7.3,-0.2,7.7,53.0*
SMILES,F-actin modifier,VCAM1 TNFa inh,TNFa cytotox,E-sel TNF inh
Cc1nc2scc(-c3ccccc3)c2c(=O)n1N,-19.7,2.2,-0.4,.
O=C(CNc1ccc2ccccc2c1)N/N=C/c1cc2ccccc2nc1Cl,.,.,.,-2.3
COc1ccc(-c2cc(C(=O)Nc3cc(C)n(Cc4ccc(Cl)cc4)n3)no2)cc1OC,23.6,51.5*,59.1,.
O=C(c1ccccc1)N1CCc2ccccc21,12.9,-7.1,0.0,14.0
CN(C)c1ccc(C(=O)c2ccc(N(C)C)c3ccccc23)cc1,2.0,98.9*,83.6*,15.1
CCc1ccccc1NC(=O)CSc1nc2n[nH]c(C)c2c(=N)n1-c1cccc(OC)c1,3.5,8.8,-13.5,54.0*
COc1ccccc1-n1cnc2cc(NCc3cccs3)ccc21,31.7*,82.3*,51.5,-8.7
COC(=O)c1c(NC(=O)c2ccc(S(=O)(=O)N3CCOCC3)cc2)sc2c1CCN(C)C2,-19.5,54.1*,7.1,16.6
COC(=O)CN(c1ccc2c(c1)OCCO2)S(=O)(=O)c1ccccc1,-8.2,10.2,7.0,10.5
CCSc1nc2ccccc2n1C(=O)/C=C/c1ccc(OC)c(OC)c1,.,.,.,100.0*
COc1ccc2cc(CN(CCO)C(=O)c3ccccc3F)c(=O)[nH]c2c1,-2.6,-1.1,0.8,99.7*
Cn1c(=O)[nH]c(=O)c2c1nc(N1CCN(Cc3ccccc3)CC1)n2CCCc1ccccc1,-58.2,-4.5,-17.1,.
CCOC(=O)c1cnn(-c2nc3c(C)cccc3s2)c1C,35.5*,91.5*,89.5*,-29.8
